Screen size: about 47,000 compounds; about 200 (0.43%) were called active. Roughly 1% stayed inconclusive and do not appear here.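 How the source made its calls: active means inhibition of aggregate fluorescence above about 70%, also judged a hit by eye on the cell image (limit read from the data, passing the limit was not always enough); inconclusive means no rule stated for this call; inactive means not judged a hit on image review.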 What follows is part of a selection rich in actives, with near analogues and random picks from the rest.
Assay: clearance of mutant huntingtin inclusions, primary screen, imaging, HeLa Exon1htt(103Q)mCFP, confocal imaging (AID 853);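 further: cells exposed to compound for three days before fixation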
Conditions: aggregate imaging, at 1.5 µM; fraction fluorescence in grains: measured here: aggregate grain fluorescence fraction, stronger effect = lower value; inhibition: stronger effect = higher value, zero = plate's median compound well

| Structure (SMILES) | fraction fluorescence in grains | inhibition |
| --- | --- | --- |
| CCN(CC)c1ccc(NC(=O)c2ccc(Cl)nc2)cc1 | 60.1 | -95.5% (inactive) |
| Cc1ccc2cc(CCNC(=O)c3ccc4c(c3)OCO4)c(=O)[nH]c2c1 | 49.1 | -20% (inactive) |
| NC1=NC(=O)C2(COC(c3ccccc3Cl)OC2)S1 (centres undefined) | 13.6 | 19.2% (inactive) |
| O=C(c1ccc2c(c1)OCO2)N1CCOCC1 | 22 | -3.2% (inactive) |
| O=C(CN1CCOCC1)Nc1c(-c2ccccc2)c2cc(Br)ccc2[nH]c1=O | 37.2 | 15.7% (inactive) |
| O=C(C(NS(=O)(=O)c1cccc2nsnc12)c1ccccc1)N1CCN(c2ccccn2)CC1 (centres undefined) | 32.5 | 12.4% (inactive) |
| COc1cccc(N(CC(=O)NCCSc2ccccn2)S(C)(=O)=O)c1 | 32.4 | -38.8% (inactive) |
| CC(NC(=O)CSc1nc2c(cc1C#N)CN(C)CC2)c1ccccc1 (centres undefined) | 10.8 | 73.3% (active) |
| CCC(c1nnnn1Cc1ccco1)N(Cc1cc2cc(OC)ccc2[nH]c1=O)C1CCCCC1 (centres undefined) | 12.1 | 36.8% (inactive) |
| CCOC(=O)C(C)Oc1cccc2c(=O)n(CC(=O)N3CCc4ccccc43)ccc12 (centres undefined) | 44.7 | -33.2% (inactive) |
| COCCOC(=O)C1=C(C)NC(=O)NC1c1ccc(Cl)cc1 (centres undefined) | 28.5 | 33.5% (inactive) |
| Cc1cc(C)nc(SCc2ccccc2C#N)n1 | 35.4 | -3.8% (inactive) |
| Cc1cc(OCCN2CCCC2)ccc1C(C)C | 38.3 | -2.5% (inactive) |
| Cc1ccc(C2NC(=S)NC3=C2N2CCC3CC2)cc1 (centres undefined) | 27.5 | 36.7% (inactive) |
| CCOC(=O)CN1C(=O)C(=O)c2cc(C)ccc21 | 50.7 | -31.2% (inactive) |
| Cc1cccc(N2CCN(C(=O)CN(C)S(=O)(=O)c3ccc4c(c3)CCC(=O)N4)CC2)c1C | 43.8 | -18.5% (inactive) |
| COc1ccc(C2C(C(C)=O)=C(O)C(=O)N2Cc2cccnc2)cc1 (centres undefined) | 15.5 | 17.5% (inactive) |
| COc1ccc(C(=O)Nc2nc(-c3ccc(OC)cc3)c(-c3ccc([N+](=O)[O-])cc3)s2)cc1 | 21.2 | 47.9% (inactive) |
| COC(=O)c1nc2ccccc2s1 | 22.8 | -27.8% (inactive) |
| Cc1ccnc(SCCn2c(N(C)Cc3ccccc3)nc3c2c(=O)n(C)c(=O)n3C)n1 | 35.6 | -10.6% (inactive) |
| Cc1ccccc1NC(=O)c1cnn(-c2ccccc2)c1NC(=O)c1ccco1 | 65.2 | -45.9% (inactive) |
| COc1ccc(-n2c(C)csc2=S)cc1 | 15.4 | 22.6% (inactive) |
| COC(=O)[C@@H](NC(=O)Nc1cc(Cl)ccc1C)C(C)C | 45.5 | -4.8% (inactive) |
| CCOc1ccccc1C1NC(=O)NC(C)=C1C(=O)OCc1ccco1 (centres undefined) | 36.7 | -10.5% (inactive) |
| CC12c3ccccc3C(c3ccccc31)C1C(=O)N(Cc3cccnc3)C(=O)C12 (centres undefined) | 12 | 60.9% (inactive) |
| CCC(=O)Nc1nc2ccccc2n1Cc1ccccc1C | 32.9 | 4.8% (inactive) |

| Structure (SMILES) | fraction fluorescence in grains | inhibition |
| --- | --- | --- |
| CCn1c(O)c2ccc(C(=O)N=NC(=O)c3cccnc3)cc2c1O | 37.7 | -25.3% (inactive) |
| O=C(O)c1ccc(NS(=O)(=O)c2cccc3nsnc23)cc1 | 5.36 | 70.5% (active) |
| CCc1c(O)cc2n(c1=O)-c1ccccc1C2(C)C | 27.7 | -37.8% (inactive) |
| CCCCNC(=O)OC(C)CNC(=O)OC (centres undefined) | 23.8 | 25% (inactive) |
| CCOc1ccccc1C(=O)NC1CC2CCCC(C1)N2Cc1ccccc1 (centres undefined) | 14.9 | 23.5% (inactive) |
| CSCC[C@H](NC(=O)NCCc1ccc(F)cc1)C(=O)O | 15.6 | 18.4% (inactive) |
| C[C@H](NC(=O)NCCc1ccccc1)C(=O)O | 5.06 | 70.9% (active) |
| O=c1c2ccccc2nc2n1C(CSCc1ccccc1)CS2 (centres undefined) | 35.3 | 8.1% (inactive) |
| COc1ccccc1NC(=O)CSc1nnc(C)n1CC1CCCO1 (centres undefined) | 15.8 | 17.7% (inactive) |
| O=C(CSc1nnc(-c2ccco2)n1-c1ccccc1)NCCc1ccccc1 | 28.7 | 21.9% (inactive) |
| O=C(CSc1nnc(-c2cccnc2)n1CCc1ccccc1)NCc1ccccc1 | 34.5 | -83.7% (inactive) |
| CC(C)(C)C(=O)Cn1c(NCCO)nc2ccccc21 | 13.3 | 30.8% (inactive) |
| Cc1ccc2[nH]c3c(=O)n(Cc4ccccn4)cnc3c2c1 | 21.3 | 46.1% (inactive) |
| Cc1cccc(NC(=O)CSc2nc3c(c(=O)[nH]2)CCCC3)c1C | 17.3 | 10.8% (inactive) |
| O=C(Nc1cccc(NC(=O)c2ccco2)c1)c1cnccn1 | 17.1 | 4% (inactive) |
| Cc1cc(C)c2c(-n3cccc3)c(NC(=O)OCc3ccccc3)sc2n1 | 37.4 | -74.7% (inactive) |
| O=C(CSc1nnc(-c2cccs2)n1Cc1ccccc1)N1CCc2ccccc2C1 | 52.6 | -33.1% (inactive) |
| COc1cccc2c(=O)n(CC(=O)N3CCCCCC3)ccc12 | 40.9 | -22% (inactive) |
| Cc1ccc(-n2nc3c(c2NC(=O)CCC2CCCCC2)CS(=O)C3)cc1 (centres undefined) | 38.7 | 17.6% (inactive) |
| COc1ccc2c3c(c(=O)oc2c1OCC(=O)C(C)(C)C)CCCC3 | 20.5 | -3.3% (inactive) |
| CCCCOc1ccc(NC(=O)CSCC(=O)OCC)cc1 | 53.3 | -31.6% (inactive) |
| Cc1nnc(SCC(=O)N2CCN(c3ccccc3)CC2)n1-c1ccccc1 | 45.5 | -15% (inactive) |
| COc1cc(C)c(C(C)C)cc1S(=O)(=O)n1ccnc1 | 38.5 | -120% (inactive) |
| CCOC(=O)Cn1c2c(c(-c3ccccc3OC)cc1=O)CCCC2 | 9.78 | 75.9% (active) |
| CC(C)C[C@H](NC(=O)NCCc1ccc(Cl)cc1)C(=O)O | 16.2 | 12.2% (inactive) |
| ONC(=Nc1ccc(Cl)cc1)c1ccccc1Cl | 37.5 | 2.4% (inactive) |
